Sampled rows, rich in hits. Any-hit rate of the full collection: about 1.1%.
NCOA2 inhibitor = inhibits human steroid receptor coactivator 2; HEK293 GAL4-SRC2 luciferase reporter, luminescence; Q15596; AID 651957; hit rate 0.17% among 370,000; inhibition, % at 9 µM;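 active means inhibition above the mean inhibition of all tested compounds plus 3 SD, set per campaign, cut at about 52% in these data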;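 further: 0% = DMSO treated cells and 100% = cells given Gossypol at 36 µM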
SRC3 inh = inhibits human SRC3 coactivator; inhibition, % at 3.6 µM; Q9Y6Q9; hit rate 0.17% among 360,000; HEK293 GAL4-SRC3 luciferase reporter, luminescence;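 active means inhibition above a per-campaign cutoff, the mean of all compounds plus 3 SD, cut at about 60% in these data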;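 further: 0% = DMSO-treated cells and 100% = gossypol-treated cells at 36 µM; higher means less SRC3-driven luciferase light from the GAL4 reporter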
Target sequence (Q9Y6Q9 whole entry, looked up, the tested form may be a part): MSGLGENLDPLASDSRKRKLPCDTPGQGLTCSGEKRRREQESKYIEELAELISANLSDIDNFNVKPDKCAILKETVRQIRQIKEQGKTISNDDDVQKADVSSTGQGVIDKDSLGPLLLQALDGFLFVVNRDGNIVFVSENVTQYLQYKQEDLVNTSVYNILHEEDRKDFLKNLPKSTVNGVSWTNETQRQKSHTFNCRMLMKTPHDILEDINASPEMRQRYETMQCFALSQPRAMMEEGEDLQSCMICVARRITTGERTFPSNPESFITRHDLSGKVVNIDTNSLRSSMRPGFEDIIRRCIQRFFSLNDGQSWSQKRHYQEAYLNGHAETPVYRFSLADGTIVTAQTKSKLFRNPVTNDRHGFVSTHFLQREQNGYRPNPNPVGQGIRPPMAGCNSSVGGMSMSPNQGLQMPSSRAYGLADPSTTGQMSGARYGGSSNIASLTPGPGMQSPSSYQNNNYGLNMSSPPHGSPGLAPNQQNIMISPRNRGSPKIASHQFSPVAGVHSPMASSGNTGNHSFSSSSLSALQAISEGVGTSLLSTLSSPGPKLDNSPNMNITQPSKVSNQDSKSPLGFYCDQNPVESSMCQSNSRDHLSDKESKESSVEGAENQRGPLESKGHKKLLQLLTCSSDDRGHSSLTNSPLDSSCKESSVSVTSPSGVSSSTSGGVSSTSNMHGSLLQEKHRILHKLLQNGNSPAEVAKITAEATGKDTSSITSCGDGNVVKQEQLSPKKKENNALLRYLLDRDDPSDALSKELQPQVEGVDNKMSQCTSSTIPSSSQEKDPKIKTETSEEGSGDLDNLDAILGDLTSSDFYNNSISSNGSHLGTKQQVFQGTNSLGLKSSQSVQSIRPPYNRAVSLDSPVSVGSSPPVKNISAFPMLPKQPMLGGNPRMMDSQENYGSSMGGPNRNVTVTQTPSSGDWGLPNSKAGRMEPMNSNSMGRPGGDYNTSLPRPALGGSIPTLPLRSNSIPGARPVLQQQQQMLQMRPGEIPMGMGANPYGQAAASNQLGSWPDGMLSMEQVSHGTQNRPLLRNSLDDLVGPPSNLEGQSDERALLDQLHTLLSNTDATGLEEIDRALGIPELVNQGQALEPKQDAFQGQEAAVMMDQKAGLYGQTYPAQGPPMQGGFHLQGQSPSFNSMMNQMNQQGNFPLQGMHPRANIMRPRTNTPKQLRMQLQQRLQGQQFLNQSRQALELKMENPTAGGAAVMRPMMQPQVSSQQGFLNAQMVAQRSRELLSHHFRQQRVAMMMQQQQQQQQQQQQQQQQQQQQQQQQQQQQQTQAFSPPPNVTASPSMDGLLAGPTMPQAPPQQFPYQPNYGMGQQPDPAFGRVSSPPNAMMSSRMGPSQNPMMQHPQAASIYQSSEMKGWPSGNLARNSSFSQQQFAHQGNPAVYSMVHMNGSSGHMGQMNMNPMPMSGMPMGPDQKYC
LRH-1 inv ag = suppresses constitutive activity of human LRH-1; O00482; HEK293T StAR-luciferase reporter, LRH-1 transfected, 24 h; inhibition, % at 3.6 µM; hit rate 0.13% among 360,000; AID 602396;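 active means inhibition above the mean inhibition of all tested compounds plus 3 SD, cut at about 73% in these data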;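 further: 0% = DMSO wells and 100% = reporter-only cells lacking LRH-1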
COUP-TFII inh = blocks human COUP-TFII nuclear receptor | inhibition, % at 8.6 µM | HEK293T NGFI-A luciferase reporter, luminescence | hit rate 0.7% among 370,000;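 active means inhibition above a per-plate cutoff, mean inhibition of test wells between control levels plus 3 SD, cut at about 38% in these data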;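 further: cells cotransfected with COUP-TFII expression vector driving the NGFI-A reporter; 0% = median of COUP-TF2 test wells and 100% = reporter-only cells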
SRC1 inh = human NCOA1 inhibition; HEK293 GAL4-SRC1 luciferase reporter, luminescence; inhibition, % at 3.6 µM; hit rate 0.12% among 360,000; AID 588354; Q15788;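 active means inhibition above the campaign mean plus 3 SD, with each screening campaign given its own cutoff, cut at about 60% in these data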;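 further: 0% = DMSO treated cells and 100% = gossypol at 36 µM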
GalR3 antag = human GalR3 antagonism | HEK293 GalR3-CNG cAMP membrane potential fluorescence; galR3 body fused to GalR1 C-terminus | inhibition, % at 3 µM | O60755 | AID 651719 | hit rate 0.44% among 360,000;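 active means inhibition above the screen-wide average plus 3 SD, cut at about 13% in these data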;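 further: forskolin and galanin both at EC90 stimulate the cells; cAMP rise reported by CNG channel membrane potential dye signal; 0% = forskolin plus galanin with DMSO and 100% = forskolin alone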
VP16 Luc counter = counter-screen for COUP-TFII antagonists: inhibitors of VP16; shares compounds with COUP-TFII inh; HEK293 Gal4-VP16 luciferase reporter, luminescence; inhibition, % at 8.5 µM; hit rate 25% among 2,500; AID 687007; in the data active means inhibition above about 13%
NR2F2 inh conf = confirmation of human COUP-TFII (NR2F2) inhibitors. hit rate 45% among 2,500. HEK293 NGFI-A luciferase reporter, luminescence. inhibition, % at 8.5 µM. shares compounds with COUP-TFII inh. AID 687008;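 active means mean inhibition over three repeats above a set limit taken from the earlier primary screen, cut at about 38% in these data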;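 further: 100% = cells given the luciferase reporter alone without the COUP-TF2 vector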
The depositor's hits bear a star; / = no result shown.

SMILES	NCOA2 inhibitor	SRC3 inh	LRH-1 inv ag	COUP-TFII inh	SRC1 inh	GalR3 antag	VP16 Luc counter	NR2F2 inh conf
O=C(Nc1cccc(S(=O)(=O)N2CCCCCC2)c1)C1CCN(C(=O)c2ccc(Cl)cc2)CC1	1	8	-3	42*	0	2	-3	9
C[C@@H]1CN([C@H](C)CO)S(=O)(=O)c2ccc(Br)cc2O[C@H]1CN(C)C(=O)Nc1ccccc1	3	3	1	7	1	-8	/	/
COc1cc(CNc2ncnc3c2ncn3[C@H]2CN(Cc3ccc(-c4ccccc4)cc3)C[C@@H](CO)O2)cc(OC)c1OC	10	13	33	59*	12	-10	4	48*
O=C(NCc1cccnc1)C1CCC(c2ccc(Cl)cc2)CC1 (stereo not drawn)	11	18	26	41*	15	-6	-3	55*
Cc1cc(Cl)c(S(N)(=O)=O)cc1OCC(=O)NC1CCCCC1	-3	19	18	21	10	-4	/	/
O=C(Nc1ccc2c(c1)OCO2)OC1CC2CC1[C@H]1CCCCN1[C@H]2Cc1ccccc1 (stereo partly drawn)	4	/	/	12	/	/	/	/
COc1ccc(C(=O)N2CCN(Cc3ccccc3C(F)(F)F)CC2)cc1	11	-20	0	80*	-10	-6	-1	6
CC(C)(C)c1ccc(OCCC(=O)OCC(=O)NC2CC2)cc1	40	-2	6	43*	13	-4	17*	4
COC[C@H]1CCCN1c1ccc2c(c1)O[C@@H](COCc1ccccc1)CN([C@@H](C)c1ccccc1)S2(=O)=O	16	/	3	-7	/	-4	/	/
COc1cccc2c1C(=O)c1c(O)c3c(c(O)c1C2=O)CC(O)(C(=O)CO)CC3OC1CC(N(C)C)C(O)C(C)O1 (stereo not drawn)	58*	85*	97*	45*	79*	-4	28*	27
Cc1nc(N2CCN(Cc3ccccc3)CC2)nc2c1C(=O)CC(C)C2 (stereo not drawn)	1	-7	-19	14	-7	-2	/	/
O=C(O)CCCn1cc(NC(=O)c2ccc(F)cc2)cn1	-29	14	-15	-16	-3	1	/	/
COCCn1c(C)cc(C(=O)CSc2nnnn2C2CCCC2)c1C	39	34	24	59*	43	0	35*	68*
COc1ccc(CN2C(=O)C(C)N(C(=O)c3c(F)cccc3F)c3ccccc32)cc1 (stereo not drawn)	17	11	25	18	16	-15	/	/
CCc1ccc(/C=C2\SC(=S)N(CCCC(=O)Nc3ccccc3C(=O)O)C2=O)cc1	22	1	8	-6	0	-8	/	/
Cc1ccc2c(c1)sc(-c1ccc(N(C)C)cc1)[n+]2C	-20	-55	16	58*	-30	1	-25	53*
Cn1c(SCC2CCC2)nnc1-c1ccco1	-39	/	/	-40	/	/	/	/
O=C1NC(=O)C(CSc2ccccc2)(c2ccccc2)N1 (stereo not drawn)	-29	-54	-12	-10	-2	-6	/	/
O=C1CSc2ccc(C(=O)Nc3cccc(S(=O)(=O)Nc4ccc(Br)cc4)c3)cc2N1	37	17	-3	75*	-25	-3	0	32
Cc1cc(Oc2cccnc2)ccc1NC(=O)Cc1c(C)[nH]c2ccccc12	0	/	/	-21	/	-7	/	/
C[C@H]1COc2cc(Br)ccc2S(=O)(=O)N1Cc1cn(CCC2OCCO2)nn1	0	/	/	-4	/	/	/	/
Cc1ccc(NC(=O)c2cc3c(s2)CCCC3)cc1S(=O)(=O)Nc1ccccc1Cl	4	15	23	40*	19	-1	1	23
CCn1cc(C(=O)NCc2cccc(F)c2)c(=O)c2cc(F)c(N3CCN(C(=O)c4ccco4)CC3)cc21	4	6	26	38*	-11	-1	-2	7
N#CCSc1nnc(-c2sc3ccccc3c2Cl)o1	0	15	12	53*	13	-5	5	44*
Cc1[nH]n(-c2cccc(Cl)c2)c(=O)c1C=NCC(C)C	-72	-80	-141	-37	-116	-4	/	/
SMILES	NCOA2 inhibitor	SRC3 inh	LRH-1 inv ag	COUP-TFII inh	SRC1 inh	GalR3 antag	VP16 Luc counter	NR2F2 inh conf
CCC(C)(C)C1CCc2[nH]nc(C(=O)NC3CCCC3)c2C1 (stereo not drawn)	-6	-44	-7	6	1	-2	/	/
CCN(CC)CC(=O)Nc1ccc(C)cc1C(=O)c1ccccc1	9	14	2	7	-2	-8	/	/
CC(=O)c1cn(CC(=O)Nc2ccccc2)c2ccccc12	17	19	41	47*	17	-9	-6	19
COc1ccc(OC)c(CN2CCN(C(=O)c3cccc(S(=O)(=O)N(C)c4ccccc4)c3)CC2)c1	19	-3	-16	8	-5	-1	/	/
CCOc1ccc(N(CC(=O)Nc2ccccc2C)S(=O)(=O)c2c(C)[nH]c(=O)[nH]c2=O)cc1	20	-1	-10	-13	-1	-2	/	/
NC(=S)NNc1ccnc2cc(Cl)ccc12	-2	11	16	-6	2	0	/	/
O=C(c1ccc(F)cc1F)N1CCC(Oc2cccnc2)CC1	7	/	/	1	/	/	/	/
COc1ccc(C2CCc3cc4c(cc3C2=NOC(C)=O)OCO4)cc1OC (stereo not drawn)	-2	-30	4	44*	-11	-2	-2	5
Nn1c(SCC(=O)Nc2ccc(OCc3ccccc3)cc2)nnc1-c1cc(-c2ccccc2)n[nH]1	7	/	/	-18	/	/	/	/
Cc1c[nH]c2cccc(-c3ccccc3)c12	-24	/	/	1	/	/	/	/
Cc1csc(NC(=O)CCc2c(C)nc3cc(-c4ccc(Cl)cc4)nn3c2C)n1	66*	0	9	49*	5	2	-15	36
Nc1[nH]c(C(=O)c2ccc(Br)cc2)c(-c2ccccc2Cl)c1C(=O)NCCc1c[nH]c2ccccc12	-23	/	/	4	/	-7	/	/
Cc1ccc(S(=O)(=O)N2CCCCC2)cc1NC(=O)c1ccc2c(=O)n3c(nc2c1)CCCCC3	9	/	/	43*	/	-5	-3	14
CCCCCCCCN1C(=O)[C@@H](CC(=O)N2CCCCC2)C[C@@]2(C(=O)OC)C1=C[C@H](C(C)C)O[C@@H]2C1CC1	28	/	/	7	/	/	/	/
CCc1nc2ccc(C(=O)NC3CCN(Cc4ccccc4)CC3)cn2c1N(C)Cc1cc2ccccc2s1	12	-2	16	18	8	-6	/	/
C#CCN(C[C@@H]1[C@@H](OC(=O)Nc2cccs2)[C@@H](OC(=O)Nc2cccs2)Cn2c(=O)ccc(=O)n21)S(=O)(=O)c1ccc(C)cc1	52	25	53	76*	14	-6	25*	43*
N#Cc1cc(-c2ccccc2)[nH]c1-c1nccc2ccccc12	20	17	17	50*	-2	-5	-4	13
